# Screening data as filed in PubChem.
# The sample as a whole holds a higher share of hits than the screen did.
# ST2 inh – inhibitors of human ST2 (IL1RL1) binding to IL-33. Q01638. AlphaLISA ST2-Fc/biotin-IL-33 interaction, 1 h. inhibition, % for hits at 17 µM. hit rate 2.3% among 78,000; in the data active = inhibition above about 30%
# Target sequence (Q01638 whole entry, looked up): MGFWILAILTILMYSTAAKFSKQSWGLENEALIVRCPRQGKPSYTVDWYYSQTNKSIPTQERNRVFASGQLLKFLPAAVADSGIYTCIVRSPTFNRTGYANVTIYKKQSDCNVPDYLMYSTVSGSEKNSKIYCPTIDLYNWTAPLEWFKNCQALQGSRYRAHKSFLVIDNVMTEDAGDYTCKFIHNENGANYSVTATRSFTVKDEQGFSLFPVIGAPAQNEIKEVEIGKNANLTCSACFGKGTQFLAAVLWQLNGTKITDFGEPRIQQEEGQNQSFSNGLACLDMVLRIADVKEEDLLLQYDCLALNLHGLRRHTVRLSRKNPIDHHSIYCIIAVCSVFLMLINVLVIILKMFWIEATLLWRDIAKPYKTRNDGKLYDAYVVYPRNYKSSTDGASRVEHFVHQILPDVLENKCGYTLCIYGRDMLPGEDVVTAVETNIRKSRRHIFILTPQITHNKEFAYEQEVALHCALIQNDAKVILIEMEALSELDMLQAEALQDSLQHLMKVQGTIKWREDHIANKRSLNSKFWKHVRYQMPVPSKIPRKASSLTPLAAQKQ
# * hit, by the source's call; i = inactive; ! = a repeat was not active.
SMILES,ST2 inh
O=[N+]([O-])c1ccc(Nc2c[nH]c3ccccc23)cc1,42%*
Cc1ccc(-c2nc(SCC(=O)NCc3ccco3)c(-c3ccc(Cl)cc3)[nH]2)cc1,i
CC(C)(C)c1ccc(C(=O)Nc2ccc3c(c2)OCO3)cc1,i
Cc1ccc(C=Nc2ccc(Br)cc2)cc1,i
O=C(Nc1ccc(F)cc1)N1C[C@@H]2C[C@H](C1)c1ccc(NS(=O)(=O)c3cccs3)c(=O)n1C2,i
C=C(C)COc1ccc(C(=O)N[C@H]2COC[C@@H]2N2CCOCC2)cc1,i
CCCCN(CC)Cc1c(C)[nH]c2c(C)cccc2c1=O,i
O=C1NC(=Nc2ccccc2)S/C1=C/c1ccccn1,i
O=C1C(=O)N(CCCN2C(=O)C(=O)c3ccccc32)c2ccccc21,i
COC(=O)c1cccnc1-n1c(=O)c2cccnc2n(Cc2ccc(C)cc2C)c1=O,i
COc1cc(-c2ccccc2O)ncn1,i
COC(=O)CN1C(=O)CSc2ccccc21,i
CN(CC(=O)Nc1ccc(C(=O)O)cc1)S(=O)(=O)c1ccccc1,i
O=C(Nc1ccc(Br)cc1)c1cccc(S(=O)(=O)Nc2ccccn2)c1,42%*
Cc1n[nH]c(C)c1S(=O)(=O)Nc1ccccc1C(=O)O,i
Cc1cc(C)c(S(=O)(=O)N2CCCC2=O)c(C)c1,i
CCC(Cc1ccccc1)NC(=O)c1ccc(OC)c(OC)c1 (configuration not stated),i
CCOc1ccc(/C=C2\N=C(c3ccccc3OC)OC2=O)cc1OCC,34%*
O=C(O)CCC(=O)Nc1ccc(C(=O)O)cc1,i
Cc1ccc(S(=O)(=O)N(Cc2ccc([N+](=O)[O-])cc2)C(C)(C)C)cc1,i
Nc1ccc2nc3c(=O)[nH]c(=O)[nH]c3nc2c1,53%*
CCn1cc(C(=O)N2CCOCC2)c(=O)c2cc(S(=O)(=O)N3CCC(C)CC3)ccc21,i
Cc1ccc(NC(=O)c2ccccc2C)cc1OCc1cc(=O)n2cccc(C)c2n1,33%*
COc1cccc(Cn2c(CNC(=O)c3ccc(N(C)C)cc3)nc3cccnc32)c1,i
CC1=C(C(=O)Nc2cccc(C)n2)C(c2cccc(Cl)c2Cl)C2=C(CC(C)(C)CC2=O)N1 (configuration not stated),i
SMILES,ST2 inh
CC(C)CSc1nnc2c(n1)[nH]c1ccccc12,32%*
Cc1ccc(C(=O)Nc2ccccn2)cc1S(=O)(=O)N1CCCCC1,i
COc1ccc(CN2C[C@H](O)C[C@H]2c2nc(-c3ccncc3)no2)cc1,i
CCOC(=O)C1C(=O)C=C(c2ccc(F)cc2)CC1c1ccc(OC)c(OC)c1 (configuration not stated),i
CCc1ccccc1-c1cncc(OC)c1,i
COc1ccc(CN2C[C@H](O)C[C@H]2c2nc(-c3ccccc3)no2)cc1,i
COc1ccccc1N1CCN(C(=O)Nc2ccc([N+](=O)[O-])cc2)CC1,i
Cc1c(NC(=O)CN2C(=O)c3cccc([N+](=O)[O-])c3C2=O)c(=O)n(-c2ccccc2)n1C,i
O=C1c2ccccc2C(=O)C1c1ccccn1,i
Cc1cc2c(cc1[N+](=O)[O-])-c1ncccc1C2=Nc1ccccc1,32%*
O=C(Nc1ccccc1)c1cc([N+](=O)[O-])ccc1Cl,i
COc1ccc(Cn2c(CNS(=O)(=O)c3ccc(F)c(Cl)c3)nc3cccnc32)cc1,i
Cn1cc(C=C2C(=O)OC3(CCCCC3)OC2=O)c2ccccc21,41%*
O=S(=O)(Nc1ccc(Br)cc1)c1ccc(Br)s1,i
C=CCOc1ccc(/C=C2\C(=O)N(c3ccc(Cl)c(C(=O)O)c3)N=C2C)cc1OC,i
Cc1ccc(NC2=CC(c3ccc([N+](=O)[O-])cc3)N(c3ccc(C)cc3)C2=O)cc1 (configuration not stated),i
COc1ccc(-c2c(C#N)c(N)nc(OC)c2C#N)c(OC)c1,i
O=[N+]([O-])c1cccc(C2=Nn3cnnc3SC2)c1,i
O=C(c1cc(-c2ccc3c(c2)OCO3)on1)N1CCCc2ccccc21,i
O=C(/C=C(/c1ccccc1)N1CCOCC1)c1ccc([N+](=O)[O-])cc1,39%*
Cc1ccc(NCC(=O)c2ccc([N+](=O)[O-])cc2)cc1,36%*
O=C(O)CN1C(=O)c2ccc(Br)cc2C1=O,i
O=C(NCc1ccccc1Cl)c1ccc2nc3sc4c(c3c(=O)n2c1)CCCC4,i
NC(=O)CO[C@@H]1CO[C@H]2[C@@H]1OC[C@@H]2NC(=S)Nc1ccccc1,i
COc1ccc(/C=C2\SC(=O)N(c3cccc(C)c3)C2=O)cc1,i
O=C(NCc1nc2ccccc2[nH]1)c1ccccc1,i
COc1ccc(-c2ncnn2-c2sc3c(c2C#N)CCCC3)cc1,44%*
